Experiment [1] can be described thus: Identifying Small Molecule Inhibitors of Pancreatic Cancer Stem Cells (Panc1, Adherent) (AID 1259362). Particulars: Potency: viability. A digest of the protocol:
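Cytotoxicity read by CellTiter-Glo luminescence after 48 h compound exposure at 37C; percent activity scaled between DMSO-treated cells and cell-free wells. Spheroid formats used cells pre-formed 14 days in stem cell media on hydrogel.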

Experiment [2] is described as follows: P-glycoprotein substrates identified in KB-8-5-11 adenocarcinoma cell line, qHTS therapeutic library screen (AID 1346987). Also: nearly all actives have a fitted effect of over 65% in size. A digest of the protocol: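 Compounds are pinned in dose-response onto KB-8-5-11 cells (500 cells/well, colchicine-free medium) and left 72 h at 37 degree C. CellTiter-Glo luminescence then yields AC50 values.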
In general terms: In qHTS, concentration-response curves come from the screen itself.

Experiment [3] in a line: NS1 protein of Zika virus - qHTS assay to identify small molecule inhibitors in human HEK 293 cells (AID 1347053). Also: nearly all actives have a fitted effect of over 55% in size.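 As to activity change, negative = inhibition: series mostly up to about 46 µM; plate controls were infected untreated cells for no effect and uninfected cells for full effect.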 A digest of the protocol:
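Read-out is a two-antibody TR-FRET for ZIKV NS1, normalized between uninfected cells and infected cells. Compound added 1 h before MR766 infection at MOI 0.5; human HEK 293 cells incubated 24 h, 37 C.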

Experiment [4] in a line: qHTS of pediatric cancer cell lines to identify multiple opportunities for drug repurposing: Primary screen for TC32 cells (AID 1347089). Also: nearly all actives have a fitted effect of over 60% in size. As to activity change, negative = cytotoxic: % is scaled to controls: 0 for no effect and ±100 for the full control effect. The essentials: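 A viability screen of TC32 cells was run over 48 h, with primary MIPE doses spanning 0.78 nM–46 µM and NPC doses 0.59 nM–46 µM. ATP luminescence (CellTiter-Glo) served as the read-out.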
Experiment [5] in a line: qHTS of pediatric cancer cell lines to identify multiple opportunities for drug repurposing: Primary screen for DAOY cells (AID 1347090). Also: nearly all actives have a fitted effect of over 55% in size.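 As to activity change, negative = cytotoxic: series mostly up to about 46 µM; plate controls were DMSO for no effect and bortezomib for full effect.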 The essentials:
(§1)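 Cell viability, CellTiter-Glo luminescence; 500-1,000 cells/well, 8- or 11-point titration, 48 h compound exposure at 37 degrees C, 5% CO2. Controls: DMSO neutral, bortezomib 2.3 µM final as positive.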

Experiment [6] can be described thus: qHTS of pediatric cancer cell lines to identify multiple opportunities for drug repurposing: Primary screen for SJ-GBM2 cells (AID 1347091).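 As to activity change, negative = cytotoxic: plate controls were DMSO neutral control for no effect and bortezomib for full effect.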 The essentials: as §1
The nature of experiment [7]: qHTS of pediatric cancer cell lines to identify multiple opportunities for drug repurposing: Primary screen for A673 cells (AID 1347092). Also: nearly all actives have a fitted effect of over 45% in size. As to activity change, negative = cytotoxic: % is scaled to controls: 0 for no effect and ±100 for the full control effect. A digest of the protocol: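 Titration-based qHTS on A673 cells: MIPE compounds spanned 11 points (0.78 nM to 46 µM final), NPC compounds 8 points (0.59 nM to 46 µM final). Viability after 48 h was measured by ATP luminescence.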
A short description of experiment [8]: qHTS of pediatric cancer cell lines to identify multiple opportunities for drug repurposing: Primary screen for BT-37 cells (AID 1347094).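 As to activity change, negative = cytotoxic: series mostly up to about 57 µM; plate controls were DMSO for no effect and bortezomib for full effect.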 A digest of the protocol:
(§2)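 ATP-based luminescence (CellTiter-Glo) quantifies viability after a 48-hour exposure. Compounds are dosed across 8 or 11 final concentrations; DMSO and 2.3 µM bortezomib serve as controls.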

Experiment [9] in a line: qHTS of pediatric cancer cell lines to identify multiple opportunities for drug repurposing: Primary screen for NB-EBc1 cells (AID 1347095).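 As to activity change, negative = cytotoxic: plate controls were DMSO neutral control for no effect and bortezomib for full effect.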 A digest of the protocol: as §2
Experiment [10] in a line: P-glycoprotein substrates identified in KB-3-1 adenocarcinoma cell line, qHTS therapeutic library screen (AID 1346986).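 Also: potency is for cytotoxicity meaning loss of cell viability; nearly all actives have a fitted effect of over 60% in size.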 A digest of the protocol:
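Viability read by CellTiter-Glo after 72 h compound exposure in dose-response of KB-3-1 and KB-8-5-11 (P-gp-high) cells. Hits needed AC50 < 10 uM, >50% maximum response and curve class -1.1 to -2.4. Cherry-picks retested ± tariquidar, including pcDNA/MDR-19 HEK-293 pair.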

The nature of experiment [11]: qHTS of pediatric cancer cell lines to identify multiple opportunities for drug repurposing: Primary screen for SK-N-MC cells (AID 1347093).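 As to activity change, negative = cytotoxic: series mostly up to about 46 µM; plate controls were DMSO neutral control for no effect and bortezomib for full effect.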 The essentials:
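Metabolically active cells were quantified by ATP-dependent luminescence (CellTiter-Glo, 15 min at room temperature) following 48 h treatment. Cells had been plated at 500-1,000 per well and settled for 5 h beforehand.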

Molecules are shown by their SMILES. Several values for one entry are separate records, joined by “and”; a condition that tells them apart may be missing. Equal entries are not always repeated. Inconclusive results are not listed. The source holds several records for some structures; these can differ, active in one and inactive in another. Activity calls are given as the source filed them. Calls follow the shape of the dose curve; as a rule, active = well fitted curve in the direction sought with a large enough effect; inconclusive = small, poorly fitted or top-dose-only effect, or another doubt; inactive = no such curve, though single readings can be large; an effect the other way counts as inactive or inconclusive.

The values below come from PubChem BioAssay (NCATS).
Potency is read from the fitted curve at half-maximal effect.

Turning to `CC(C)(C)c1cc(C(C)(C)C)c(NC(=O)c2c[nH]c3ccccc3c2=O)cc1O`, in experiment [1], the Potency was 23.5 µM (active). In addition, the Potency result in experiment [2], in experiment [3], in experiment [4], in experiment [5], in experiment [6] and in experiment [7] was “inactive” in each case. In addition, the Potency result in experiment [8] and in [9] was “inactive” each time.

Regarding `O=C(Nc1cn[nH]c1-c1nc2ccc(CN3CCOCC3)cc2[nH]1)NC1CC1`, the Potency in experiment [10] was 1.16 µM (active); in [3], 9.35 µM (active); in [5] it was 3.72 µM (active); in [6], 0.59 µM (active); in experiment [11], 0.059 µM (active); in experiment [9], 1.48 µM (active). Besides, the Potency entry in experiment [2] was “inactive”.

Regarding `Cc1ccc2nc(NC(=O)CSc3nc4c(c(=O)n3-c3ccccc3)SCC4)sc2c1`, the Potency entry in [2], in experiment [3] and in experiment [4] was “inactive” in each case. Also, the Potency in experiment [5] was 18.7 µM (active); in [7], 14.8 µM (active); in experiment [11], 26.4 µM (active).

On to `c1nc2nc(Nc3ccc(N4CCOCC4)cc3)nc(NC3CCCCC3)c2[nH]1`, for which the Potency in experiment [10] was 1.3 µM (active); in experiment [4] it was 4.66 µM (active); in [5] it was 18.7 µM (active); in experiment [6], 1.48 µM (active); in experiment [7], 4.69 µM (active); in experiment [11], 0.935 µM (active). The results for the Potency in experiment [8] and in experiment [9] were 21.7 µM (active) and 3.72 µM (active), respectively.

Regarding `COc1ccc(C(=O)CC2(O)C(=O)Nc3c(Cl)ccc(Cl)c32)cc1` (stereo unspecified), the Potency is 2.64 µM (active) and 1.16 µM (active) in experiment [2]; 1.05 µM (active) in experiment [3]; 7.39 µM (active) in experiment [4]; 3.72 µM (active) in experiment [5]; 1.18 µM (active) in experiment [6]; 2.35 µM (active) in experiment [7]. Also, the Potency in [9] is 0.418 µM (active).

`CNC(=O)c1cc(Oc2ccc(NC(=O)Nc3cc(C(C)(C)C)nn3-c3ccc4ncccc4c3)c(F)c2)ccn1`: the Potency in experiment [2] is 18.7 µM (active); in [5], 18.7 µM (active); in experiment [6], 1.32 µM (active); in experiment [7], 5.9 µM (active); in experiment [9] it was 2.35 µM (active). The Potency entry in experiment [3] and in [4] was “inactive” in each case.

Take `COC(=O)Nc1ccc(-c2nc(N3CCOCC3)c3cnn(C4CCN(Cc5cccnc5)CC4)c3n2)cc1`: the Potency in experiment [10] is 1.03 µM (active); in [3], 16.6 µM (active); in experiment [5], 4.69 µM (active); in experiment [6], 0.743 µM (active); in [7], 4.69 µM (active); in experiment [11], 0.0469 µM (active). In addition, the Potency in experiment [8] is 0.544 µM (active); in [9] it was 1.18 µM (active).

As for `CC1COC2(CCN(c3nc(=O)c4cc(C(F)(F)F)cc([N+](=O)[O-])c4s3)CC2)O1` (stereo unspecified), the Potency result in experiment [2], in [3], in experiment [4], in experiment [5], in [6] and in experiment [7] was “inactive” throughout. The Potency entry in [11], in [8] and in experiment [9] was “inactive” in each case.

In the case of `COc1cc(C(=O)NS(=O)(=O)c2ccccc2C)ccc1Cc1cn(C)c2ccc(NC(=O)OC3CCCC3)cc12`, the Potency entry in experiment [2], in [3], in [4] and in experiment [9] was “inactive” throughout. For the same compound, the figures for the Potency in experiment [5], in experiment [7] and in [11] were 29.6 µM (active), 14.8 µM (active) and 8.33 µM (active), respectively.

With `CC(C)(C)c1cnc(CSc2cnc(NC(=O)C3CCNCC3)s2)o1`, the Potency entry in [2] is “inactive”. In addition, the Potency was 1.32 µM (active) in experiment [3]; 1.31 µM (active) in experiment [4]; 0.935 µM (active) in experiment [5]; 0.187 µM (active) in experiment [6]; 0.0469 µM (active) in [7]; 0.332 µM (active) in experiment [11]. The Potency in [9] was 0.935 µM (active).

On to `COc1ccc(F)c(F)c1C(=O)c1cnc(NC2CCN(S(C)(=O)=O)CC2)nc1N`, for which the Potency in experiment [2] was 3.72 µM (active) and 4.11 µM (active); in [3], 14.8 µM (active); in [4], 5.87 µM (active); in experiment [5], 3.72 µM (active); in experiment [6] it was 0.743 µM (active); in experiment [7], 1.48 µM (active). The Potency in experiment [9] is 0.296 µM (active).

Take `Cc1nc(Nc2n[nH]c3c2CN(C(=O)N[C@H](CN(C)C)c2ccccc2)C3(C)C)c2sccc2n1`: the Potency entry in experiment [2] is “inactive”. Further, the Potency in experiment [3] is 13.2 µM (active); in experiment [4], 0.739 µM (active); in experiment [5], 11.8 µM (active); in [6], 1.05 µM (active); in [7] it was 0.0148 µM (active); in experiment [11], 0.0332 µM (active). Besides, the Potency was 0.611 µM (active) in experiment [8] and 10.5 µM (active) in [9].

In the case of `COc1ccc(CC2c3cc(OC)c(OC)cc3CC[N+]2(C)CCC(=O)OCCCCCOC(=O)CC[N+]2(C)CCc3cc(OC)c(OC)cc3C2Cc2ccc(OC)c(OC)c2)cc1OC` (stereo unspecified), the Potency entry in [2] is “inactive”. For the same compound, in experiment [3], the activity change, negative = inhibition was -9.69% [at 9.2 µM] (inactive). For the same compound, the activity change, negative = cytotoxic is -1.18% [at 9.17 µM] (inactive) in experiment [4]; -5.91% [at 9.22 µM] (inactive) in [5]; 27.6% [at 9.22 µM] (inactive) in [6]; -4.72% [at 9.22 µM] (inactive) in [7]; -16.8% [at 9.22 µM] (inactive) in experiment [11]; 6.03% [at 11.5 µM] (inactive) in experiment [8]. For the same compound, in experiment [9], the activity change, negative = cytotoxic was 16.9% [at 9.22 µM] (inactive).

For the compound `CCCNC(=O)Nc1ccc(Oc2ncnc3cc(OC)c(OC)cc23)cc1Cl`, the Potency entry in experiment [2], in [3], in experiment [4], in [5], in experiment [7] and in experiment [11] was “inactive” in each case. The Potency result in experiment [8] was “inactive”.

For `CCN(CC)CCNC(=O)c1ccc2nc(-c3ccccc3)c(-c3ccc(CN4CCC(n5c(=O)[nH]c6ccccc65)CC4)cc3)nc2c1`, the Potency in [2] is 3.72 µM (active); in experiment [3] it was 3.32 µM (active); in experiment [4], 18.6 µM (active); in experiment [5] it was 23.5 µM (active); in experiment [7], 1.18 µM (active); in experiment [11] it was 2.64 µM (active). Also, the Potency in experiment [8] was 10.9 µM (active).

For the compound `COc1cccc2c(NCc3ccccc3)nc(-n3c(N)nc4ccccc43)nc12`, the Potency result in experiment [2] and in experiment [4] was “inactive” in each case. In addition, the Potency was 9.35 µM (active) in experiment [3]; 9.35 µM (active) in experiment [5]; 5.9 µM (active) in [7]; 3.72 µM (active) in [11]; 7.69 µM (active) in experiment [8]; 9.35 µM (active) in [9].

Turning to `OCc1ccc(-c2ccc(-c3ccc(CO)s3)o2)s1`, the Potency result is “inactive and 3.17 µM (active)” in [2]; 9.35 µM (active) in experiment [5]; 16.6 µM (active) in experiment [6]; 0.148 µM (active) in experiment [7]; 14.8 µM (active) in experiment [9]. Further, the Potency result in [3], in experiment [4] and in [8] was “inactive” throughout.
